Assay results as given in paper PMC4666376, “Characterisation of aptamer–target interactions by branched selection and high-throughput sequencing of SELEX pools”.

Each sequence was assayed against PAI-1 wild type, active (human, UniProt P05121 24-402) (assay: branched SELEX with high-throughput sequencing; PAI-1 immobilised on polyclonal anti-PAI-1 antibody; HBS (10 mM HEPES pH 7.4, 140 mM NaCl), 2 mM MgCl2, 2 mM CaCl2, 0.1% BSA; RNA pool 100 nM; PAI-1 captured on antibody-coated wells; 45 min; binding temperature not stated (PAI-1 capture at room temperature); high values mean tight binding). Conditions: protein: recombinant; tags: N-terminal His6; structured_RNA; 2'-F pyrimidines.
Sequence of PAI-1 wild type, active (P05121 24-402): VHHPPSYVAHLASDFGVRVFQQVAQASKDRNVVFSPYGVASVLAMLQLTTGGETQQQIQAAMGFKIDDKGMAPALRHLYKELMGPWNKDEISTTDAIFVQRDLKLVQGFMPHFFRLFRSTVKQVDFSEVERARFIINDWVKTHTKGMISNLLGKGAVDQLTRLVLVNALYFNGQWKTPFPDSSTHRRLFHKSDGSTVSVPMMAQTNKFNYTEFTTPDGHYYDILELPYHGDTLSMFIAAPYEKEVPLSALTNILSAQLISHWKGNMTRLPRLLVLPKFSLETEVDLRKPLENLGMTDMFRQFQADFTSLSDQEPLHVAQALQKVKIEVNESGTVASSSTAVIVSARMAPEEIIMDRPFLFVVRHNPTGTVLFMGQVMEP
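Further: Pool frequency after one selection round with this target divided by frequency before selection.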

| Sequence | binding signal [enrichment factor] |
| --- | --- |
| GGGGCCACCAACGACAUUCAGCGAUGUAGUGCACAUUGCACGACCAUGAUGGAGUUGAUAUAAAUAGUGCCCAUGGAUC | 0.53 |
| GGGGCCACCAACGACAUUCGUAACGUAGGGAGUAUUCCCGAUCAGAAUGUACAGUUGAUAUAAAUAGUGCCCAUGGAUC | 0.36 |
| GGGGCCACCAACGACAUUGUCGUAGGACGUGAGUGUCUGACCGAUGUAGUUGGGUUGAUAUAAAUAGUGCCCAUGGAUC | 0.65 |
| GGGGCCACCAACGACAUUCGUGUUGUAUCUGUUAUACAGCAUGUUAUUUGUGCGUUGAUAUAAAUAGUGCCCAUGGAUC | 3.72 |
| GGGGCCACCAACGACAUUUCAUAACGUAGACUGUCUGAGUCGAUCAGAGUGUUGUUGAUAUAAAUAGUGCCCAUGGAUC | 1.68 |
| GGGGCCACCAACGACAUUUGUCAACAUAACGUAGAGCAAUUACAGCUCGAUCAGUUGAUAUAAAUAGUGCCCAUGGAUC | 3.13 |
| GGGGCCACCAACGACAUUUAGGGUGCCGAUCAUGUCACGUAGGCAUCCGAUACGUUGAUAUAAAUAGUGCCCAUGGAUC | 0.42 |
| GGGGCCACCAACGACAUUUGGACUGAAUCCAACCUUAUGCGUAAGCAUAGUUCGUUGAUAUAAAUAGUGCCCAUGGAUC | 2.2 |
| GGGGCCACCAACGACAUUGUACCACGUAGGAUGAAGUCAUCCGAUCACAGUGUUGAUAUAAAUAGUGCCCAUGGAUC | 0.87 |
| GGGGCCACCAACGACAUUGCCGUAGGAAUUCGUCCUGAGUUCCGAUCAAUAGCGUUGAUAUAAAUAGUGCCCAUGGAUC | 0.74 |
| GGGGCCACCAACGACAUUGACUCCUAGUUAUACCGAUUAGGACUUGUAGAUGCGUUGAUAUAAAUAGUGCCCAUGGAUC | 0.26 |
| GGGGCCACCAACGACAUUUGCGUAAGCAACCUUGGUGUUAUAUUCACCAGAUCGUUGAUAUAAAUAGUGCCCAUGGAUC | 0.63 |
| GGGGCCACCAACGACAUUGUUGAGCGCUGAGUUUCUGCGUUAGUUCUGUCAAUGUUGAUAUAAAUAGUGCCCAUGGAUC | 3.37 |
| GGGGCCACCAACGACAUUAUACAGCCGAUCAUGUCACGUAGGCUGUGAUUAACGUUGAUAUAAAUAGUGCCCAUGGAUC | 0.58 |
| GGGGCCACCAACGACAUUGAACCACGUAGGCUCGUUUCUGAGCCGAUCUCGAUGUUGAUAUAAAUAGUGCCCAUGGAUC | 1.62 |
| GGGGCCACCAACGACAUUUACCGUCUGGGUAACCUUGUACGAUAGUACAGUUCGUUGAUAUAAAUAGUGCCCAUGGAUC | 1.31 |
| GGGGCCACCAACGACAUUGACUAGACAUGAUGUUGCAUGUCACCAUGUAAAAUGUUGAUAUAAAUAGUGCCCAUGGAUC | 0.92 |
| GGGGCCACCAACGACAUUAUUUUCCGGUCGUUUAGGUGUUCAACACUCCGGAUGUUGAUAUAAAUAGUGCCCAUGGAUC | 8.72 |
| GGGGCCACCAACGACAUUUCACACUGUAAGGCCAUGUGCCGACUAGAAAUUGCGUUGAUAUAAAUAGUGCCCAUGGAUC | 0.84 |
| GGGGCCACCAACGACAUUGUAGCAUAAUCAACCUGCGACUGUCGUGUGAUAAGGUUGAUAUAAAUAGUGCCCAUGGAUC | 1.02 |
| GGGGCCACCAACGACAUUACGAACUUGUAGGCACGAAUACGCCGACCUCUAAUGUUGAUAUAAAUAGUGCCCAUGGAUC | 1.25 |
| GGGGCCACCAACGACAUUCGACCAGACGACAAGUCGUCGCACCGUAGAGUGUAGUUGAUAUAAAUAGUGCCCAUGGAUC | 0.15 |
| GGGGCCACCAACGACAUUACGUAGUUGCCUAAUAAAGGUAGCGAUUUGGAUUCGUUGAUAUAAAUAGUGCCCAUGGAUC | 1.28 |
| GGGGCCACCAACGACAUUCCUGCAACGUAGGCGCGUAAGCUCCGAUCAAGGAUGUUGAUAUAAAUAGUGCCCAUGGAUC | 0.53 |
